Records with an inconclusive call do not appear. Entries that show only a call come without a potency. Unmarked numbers belong to inactive results. The source made the active and inactive calls. Calls come from the whole dose curve; as a rule, active = well fitted cell-killing curve with a large enough effect; inconclusive = small, poorly fitted or top-dose-only effect, or effect the other way; inactive = flat fitted curve, though single readings scatter.
Tested on: CASKI
Assay: Primary qHTS to identify gynecologic anti-cancer compounds using libraries of approved drugs and bioactive compounds (AID 1345084); note: nearly all actives have a fitted effect of over 55% in size
Conditions: Gynecologic cancer cell panel viability, ATPlite luminescence, 48 h; series mostly up to 57.5 µM
Procedure, shortened: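 ATP-based viability (ATPlite), 1,000 cells/well, 16 h pre-incubation, 48 h compound at 37 C, 5% CO2, 15 min RT before read.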

**Q.** How did the Potency turn out when C=CC(C)(CC/C=C(\C)CC/C=C(\C)CC(O)/C=C(\C)C(=O)O)O[C@@H]1O[C@H](CO)[C@@H](O)[C@H](O)[C@H]1O[C@@H]1O[C@H](CO)[C@@H](O)[C@H](O)[C@H]1O (stereo partly specified) was run?
**A.** inactive

**Q.** For O=C(NCc1ccc(OC(F)(F)F)cc1)C1c2ccccc2C(=O)N1C1CCOCC1 (stereo unspecified), which Potency is on record?
**A.** inactive

**Q.** For COC(=O)[C@H](OC(C)=O)[C@H]1C(C)(C)C(=O)[C@H]2CC3=C4CC(=O)O[C@@H](c5ccoc5)[C@]4(C)CCC3[C@@]1(C)C2=O (stereo partly specified), which Potency is on record?
**A.** inactive

**Q.** With O=C(O[C@H]1[C@@H]2C[C@@H]3OC[C@@](O)([C@H]2[C@H](O[C@@H]2O[C@H](CO)[C@@H](O)[C@H](O)[C@H]2O)O3)[C@@H]1O)c1ccccc1 as the compound, how does the Potency read?
**A.** inactive

**Q.** N#CC1C(=O)Nc2scc(-c3ccc(-c4ccccc4O)cc3)c2C1=O (stereo unspecified) was tested. Which Potency did it give?
**A.** inactive

**Q.** How did the Potency turn out when CC1CCC(=O)CC(O)C(O)CC(=O)O1 (stereo unspecified) was run?
**A.** inactive

**Q.** Which Potency does the source give for Cc1ncc([N+](=O)[O-])n1CC(O)CN1CCOCC1 (stereo unspecified) here?
**A.** inactive

**Q.** With CC(C)(O)C1CC=C(C(=O)OCC2OC(Oc3c(O)cc(C(=O)O)cc3O)C(O)C(O)C2O)CC1 (stereo unspecified) as the compound, how does the Potency read?
**A.** inactive

**Q.** CC1=CC[C@]2(C(=O)O[C@@H]3O[C@H](CO[C@@H]4O[C@H](CO)[C@@H](O[C@@H]5O[C@@H](C)[C@H](O)[C@@H](O)[C@H]5O)[C@H](O)[C@H]4O)[C@@H](O)[C@H](O)[C@H]3O)CC[C@]3(C)C(CCC4[C@@]5(C)C[C@@H](O)[C@H](O)[C@@](C)(CO)C5CC[C@]43C)C2C1C (stereo partly specified) was tested. Which activity change, negative = cytotoxicity did it give?
**A.** 4.37% [at 11.6 µM]

**Q.** How did the Potency turn out when CC(=O)N[C@H]1CCN(c2ccc(C3=NOC(CN[S+](=O)([O-])C(C)C)C3)cc2F)C1 (stereo partly specified) was run?
**A.** inactive

**Q.** O=C(/C=C/c1ccc(O)cc1)OC[C@H]1O[C@@H](OC(=O)/C=C/c2ccccc2)[C@H](O)[C@@H](O)[C@@H]1O was tested. Which Potency did it give?
**A.** inactive

**Q.** Which Potency does the source give for CC(=O)O[C@H]1[C@H](C)[C@@H](O)[C@H]2[C@@H]1C=C(C(=O)O)[C@H]1C[C@@H]3[C@H]([C@H]21)[C@H]1C(=O)O[C@@H]2CC[C@@]3(C)O[C@]1(O)[C@@H]2C here?
**A.** inactive

**Q.** How did the Potency turn out when N[C@H]1C[C@H]1c1ccc(-c2cccc(O)c2)cc1 was run?
**A.** inactive

**Q.** COC(=O)c1ccc(O[C@@H]2O[C@H](CO)[C@@H](O)[C@H](O)[C@H]2O)c(OC)c1 was tested. Which Potency did it give?
**A.** inactive

**Q.** How did the Potency turn out when CCn1nnnc1NCc1ccc(C(C)C)cc1 was run?
**A.** inactive

**Q.** COc1c2c(c(C)c3c1C(=O)OC3)OC1(C)CC(O)C3(O)C(C)(C)OC(=O)CCC3(C)C1C2 (stereo unspecified) was tested. Which Potency did it give?
**A.** inactive

**Q.** For C=C1CCC[C@]2(C)C[C@]3(O)OC(=O)C(C)=C3C[C@@H]12, which Potency is on record?
**A.** inactive

**Q.** How did the Potency turn out when COc1cc(/C=C/C(=O)OC2CC(C)=C(C(=O)O)/C2=C/CO[C@@H]2O[C@H](CO)[C@@H](O)[C@H](O)[C@H]2O)ccc1O (stereo partly specified) was run?
**A.** inactive

**Q.** With C=C1CCC2(OC1)OC1CC3C4CC=C5CC(O)CC(O[C@@H]6OC[C@@H](O)[C@H](O)[C@H]6O)C5(C)C4CCC3(C)C1(O)C2C (stereo partly specified) as the compound, how does the Potency read?
**A.** inactive

**Q.** For CC(C)CC(=O)OC[C@H]1O[C@@](COC(=O)CC(C)C)(O[C@H]2O[C@H](CO)[C@@H](O)[C@H](O)[C@H]2O)[C@@H](OC(=O)CC(C)C)[C@@H]1OC(=O)CC(C)C, which Potency is on record?
**A.** inactive

**Q.** Which Potency does the source give for CC(C)C1=CC2=CCC3[C@](C)(CCC[C@@]3(C)C(=O)O)C2CC1=O (stereo partly specified) here?
**A.** inactive

**Q.** With O=C1N(CC2CCCCN2)CCN1c1ccccc1 (stereo unspecified) as the compound, how does the Potency read?
**A.** inactive

**Q.** For CCOC(=O)[C@H](CCc1ccccc1)N[C@@H](C)C(=O)N1C2CCCCC2C[C@H]1C(=O)O (stereo partly specified), which Potency is on record?
**A.** inactive

**Q.** Which Potency does the source give for C[C@H]1[C@H](C)CC[C@]2(C(=O)O)CC[C@]3(C(=O)O)C(=CCC4[C@@]5(C)CC[C@H](O[C@@H]6O[C@H](C)[C@@H](O)[C@H](O)[C@H]6O)C(C)(C)C5CC[C@]43C)[C@H]12 (stereo partly specified) here?
**A.** inactive

**Q.** With O=C1NCc2nc3ccccc3c(=O)n2C1Cc1c[nH]c2ccccc12 (stereo unspecified) as the compound, how does the Potency read?
**A.** inactive

**Q.** O=C(O[C@H]1[C@@H]2C=CO[C@@H](O[C@@H]3O[C@H](CO)[C@@H](O)[C@H](O)[C@H]3O)[C@@H]2[C@@]2(CO)O[C@@H]12)c1ccc(O)cc1 was tested. Which Potency did it give?
**A.** inactive

**Q.** C=C(C)[C@@H]1CC[C@](C)(O)[C@@H](OC(=O)c2ccccc2)C1 was tested. Which Potency did it give?
**A.** inactive

**Q.** CCOc1nc2cccc(C(=O)OCc3oc(=O)oc3C)c2n1Cc1ccc(-c2ccccc2-c2noc(O)n2)cc1 was tested. Which Potency did it give?
**A.** inactive

**Q.** How did the Potency turn out when C[C@@H](Nc1cc(NS(=O)(=O)N2CCC2)nc(SCc2cccc(F)c2F)n1)[C@@H](O)CO was run?
**A.** inactive

**Q.** With Cc1cc(N2CCCCC2)nc2ccccc12 as the compound, how does the Potency read?
**A.** inactive

**Q.** For C=C(C)C(=O)O[C@H]1C[C@@](C)(OC(C)=O)[C@@]2(O)CC[C@@](C)(O)[C@H](OC(C)=O)[C@@]23OC(=O)C(COC)=C13, which Potency is on record?
**A.** inactive
